Screens deposited in PubChem by several laboratories.
Hits are enriched below; roughly 1.9% of the tested compounds scored in any of these assays.
Furin inh: blocks human furin protease activity. P09958. purified furin, fluorogenic substrate cleavage. inhibition, % at 20 µM or 30 µM. actives 0.061% (n = 220,000); in the data active = inhibition above about 25%
PGE2 EP2 inh: inhibitors of human EP2 prostaglandin E2 receptor | P43116 | C6 glioma cells expressing human EP2, cAMP TR-FRET; cells stimulated with saturating PGE2 | inhibition, % at 25 µM | actives 0.52% (n = 260,000) | AID 1422;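 active = percent inhibition above 40 after rounding to a whole number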;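 note: rat C6 glioma host cells with rolipram phosphodiesterase inhibitor present; the protocol text gives 20 µM as final concentration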
Target sequence (P43116 whole entry, looked up): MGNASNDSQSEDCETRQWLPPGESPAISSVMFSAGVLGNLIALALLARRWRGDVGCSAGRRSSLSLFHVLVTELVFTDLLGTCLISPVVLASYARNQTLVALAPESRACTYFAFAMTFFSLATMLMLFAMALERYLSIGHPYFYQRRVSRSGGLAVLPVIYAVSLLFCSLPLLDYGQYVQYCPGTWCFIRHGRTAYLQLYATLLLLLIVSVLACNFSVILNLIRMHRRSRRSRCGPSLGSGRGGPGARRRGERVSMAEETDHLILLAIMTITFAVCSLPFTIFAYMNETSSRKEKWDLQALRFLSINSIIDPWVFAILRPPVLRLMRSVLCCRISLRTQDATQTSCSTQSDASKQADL
Calpain2 inh: blocks pig calpain II enzyme activity | purified calpain II, fluorogenic peptide substrate, 30 min | inhibition, % at 16 µM | actives 0.37% (n = 220,000) | AID 1236;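 active = inhibition above about 50%, limit read from the data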
EP2 modulator: modulators of human EP2 prostaglandin E2 receptor; AID 940; P43116; induction, % at 25 µM; EP2-expressing cells, cAMP HTRF FRET, PGE2 co-stimulation; actives 0.83% (n = 260,000);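 active = compounds whose cAMP rise, as percent of the full-agonist control response, exceeds 60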;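 note: rat C6 glioma line stably carrying human EP2 under a CMV promoter; the protocol text gives 20 µM as final concentration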
HMGR II inh: E. faecalis class II HMG-CoA reductase inhibition. purified E. faecalis HMGR, NADPH absorbance 340 nm kinetic. actives 0.41% (n = 190,000). inhibition, % at 10 µM;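 active = inhibition above a set limit, the median over all tested compounds plus 3 SD, cut at about 9.5% in these data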;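 note: enzyme runs in reverse so mevalonate oxidation gives rising NADPH absorbance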
EP2 confirm: EP2 receptor cAMP induction, counter-screens negative | shares compounds with EP2 modulator | C6 glioma EP2 cells, cAMP HTRF induction; plus low (about EC15) PGE2 agonist | calls only at 20 µM (by protocol) | actives 47% (n = 1,300);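 active = cAMP induction above 50% in the main assay while under 30% in all four parallel counter assays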;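 note: rat C6 glioma cells stably expressing human EP2 receptor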
Hits are given with their value; – = inactive; · = no result shown; + = active, no number.

SMILES | Furin inh | PGE2 EP2 inh | Calpain2 inh | EP2 modulator | HMGR II inh | EP2 confirm
CC(=O)Nc1ccc(N=Nc2c(C)[nH]n(C(N)=S)c2=O)cc1 | – | – | – | – | – | ·
COC(=O)CC1C(C)(C)C(OC(C)=O)[C@@H]2[C@@H](OC(C)=O)[C@]34O[C@@]2(O)[C@]1(C)C3CC[C@]1(C)C4=CC(=O)O[C@H]1c1ccoc1 (stereo partly drawn) | · | – | · | – | · | –
Cc1ccc(/C=N/N2CCN(Cc3ccccc3)CC2)o1 | – | – | – | – | – | ·
Cc1cccc(C)c1N1CCN(c2ccc3nnc(C(F)(F)F)n3n2)CC1 | – | – | – | 70 | – | +
C#CCOc1ccc(C2C(C#N)=C(N)OC3=C2C(=O)CC(C)(C)C3)cc1 (stereo not drawn) | · | – | · | – | · | ·
C=CCSc1nc2ccccc2c(=O)n1Cc1ccccc1 | – | – | – | 71.5 | – | +
COc1ccccc1Oc1nc(-c2ccccc2)cc(C)c1S(C)(=O)=O | – | – | – | – | – | ·
COCCCNc1nc(C(C)C)nc2c1nnn2Cc1ccccc1 | · | – | · | – | · | ·
O=C(C1CC(c2ccc(Cl)c(Cl)c2)=NO1)N1CCCC1 (stereo not drawn) | · | – | · | – | · | ·
S=c1[nH]nc(C23CC4CC(CC(C4)C2)C3)n1Cc1ccco1 | – | – | – | 72.8 | – | +
Cc1cccc2[nH]c3c(N4CCC5(CC4)OCCO5)ncnc3c12 | – | – | – | – | – | ·
c1ccc(C2=Nc3ccccc3NC(c3ccccc3)C2)cc1 (stereo not drawn) | – | – | – | 65.0 | – | +
Cc1cc2c(s1)c1cnn(CC(=O)NC34CC5CC(CC(C5)C3)C4)c(=O)c1n2C | · | · | · | – | · | ·
CC(C)c1nccn1CCC(=O)NC1(c2ccc(F)cc2)CCCC1 | · | – | · | – | · | ·
CCOc1ccccc1NC(=O)C1CCN(c2c(CC)c(C)nc3ncnn23)CC1 | · | – | · | – | · | ·
CCNC(=S)NNC(=O)c1cc(-c2cccc(C)c2)nc2ccccc12 | – | – | – | – | – | ·
C=CCSc1nc2ccsc2c(=O)n1-c1ccccc1 | – | – | – | 68.2 | – | –
Cc1cc(C)c(S(=O)(=O)c2ccccc2)c(OC(=O)c2c(Cl)cc(Cl)cc2Cl)n1 | – | – | – | 76 | – | +
COC(=O)c1[nH]c2ccccc2c1NS(=O)(=O)c1ccc(F)c(C)c1 | – | – | – | 77.1 | – | +
CSc1ncc(C(=O)N(CCO)CC2CC3C=CC2C3)cn1 (stereo not drawn) | · | – | · | – | · | ·
Cc1ccc(-c2cc(N)c(=O)n(CC(=O)Nc3ccccc3-c3ccc(C)o3)n2)o1 | · | – | · | – | · | ·
CC12CCC(O)CC1=CCC1C2CCC2(C)C1CCC21CCC(=O)O1 (stereo not drawn) | – | – | – | – | – | ·
CC1=Nc2ccccc2/C1=C/c1sc(=S)n(-c2cccc(C(=O)O)c2)c1O | – | – | – | 71.2 | – | +
C=CCOc1ccccc1CNc1cccc(F)c1 | – | – | – | 72 | – | –
Cc1ccc(-c2nnc(SCC(=O)N3C(C)CCCC3C)n2C)cc1 (stereo not drawn) | · | – | · | – | · | ·
SMILES | Furin inh | PGE2 EP2 inh | Calpain2 inh | EP2 modulator | HMGR II inh | EP2 confirm
CCSc1ccccc1C(=O)n1nnc2ccccc21 | – | – | – | 67.6 | – | –
COc1cc2[nH]c(=O)c(C(=O)NCc3ccccc3F)c(O)c2cc1OC | · | – | · | – | · | ·
N#Cc1c(-c2c(Cl)cccc2Cl)noc1/C=C/Nc1ccc(C(=O)O)cc1 | – | – | – | 68.5 | – | +
Cc1ccc(N(CC(=O)N/N=C/c2ccc(OC3CSC3)cc2)S(=O)(=O)c2ccccc2)cc1 | – | – | – | 76 | – | +
O=C(c1nc2ccccc2s1)C1CCN(C(=O)Cc2ccccc2F)CC1 | · | · | · | – | · | ·
COc1ccccc1NC(=O)c1c(C)cc(=O)oc1C | – | – | – | – | – | ·
CC[C@H](Cn1ncc2ccccc2c1=O)NC(=O)CC(C)C | · | · | · | – | · | ·
C#CCn1c(S(=O)(=O)Cc2ccc(F)cc2)nc(-c2ccccc2)c1-c1ccccc1 | – | – | – | 65.0 | – | +
CCOc1ccc(N(Cc2ccc(OC)cc2)C(=O)c2ccco2)cc1 | – | – | – | 65.2 | – | –
Cc1nn2c(N3CCN(C(=O)c4ccco4)CC3)cc(C(C)(C)C)nc2c1-c1ccccc1 | – | – | – | 78.2 | – | +
CCN(CC)C(=O)c1nn(-c2ccccc2)c2c1C1CCC2(C)C1(C)C (stereo not drawn) | – | – | – | 71.7 | – | –
Cc1cc2nc(C3CCN(CC(=O)Nc4ccccc4-c4ccccc4)CC3)[nH]c2cc1C | · | – | · | – | · | ·
COc1cc(C)c(NC(c2ccccc2)c2ccccc2)cc1OC | – | – | – | 67 | – | +
Cc1cc(C)n(-c2nc3ccccc3nc2Nc2ccc3[nH]c(=O)[nH]c3c2)n1 | – | – | – | 83.0 | – | –
Cc1onc(C(=O)Nc2cccnc2Cl)c1[N+](=O)[O-] | – | – | – | – | – | ·
